Experimental data published in PubChem BioAssay.
Records with an inconclusive call do not appear. Active and inactive are the calls of the source.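 Rule for the calls, unless noted: active = normalized viability below 100% at a tested concentration; inactive = the rest.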

Assays:
[1] = viability loss in pontine glioma line – cell-based, SU-DIPG-XXV, MIPE5.0, CellTiter-Glo, qHTS, dose response (AID 1347065; cut-off not given, nearly all actives have AC50 up to about 26 µM;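 note: cells exposed to compound for 48 hours before ATP readout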); settings: CellTiter-Glo ATP luminescence
[2] = growth inhibition of DIPG cells – cell-based, MIPE5.0 library, qHTS (AID 1347068; cut-off not given, nearly all actives have IC50 up to about 30 µM); settings: SU-DIPG-XXV viability
[3] = viability loss in pontine glioma line – cell-based, SU-DIPG-XIII, MIPE5.0, CellTiter-Glo, qHTS, dose response (AID 1347064; cut-off not given, nearly all actives have AC50 up to about 23 µM;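 for AC50: cells exposed to compound for 48 hours before the viability read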); settings: CellTiter-Glo ATP luminescence
[4] = JHH-DIPG-1 glioma cell viability, MIPE5.0 library, CellTiter-Glo luminescence, qHTS (AID 1347067; cut-off not given, nearly all actives have AC50 up to about 26 µM;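 note: cells exposed to compound for 48 hours before readout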); settings: JHH-DIPG-1 glioma viability, CellTiter-Glo ATP luminescence
[5] = viability loss with induced miR-34 in A549 – imaging, A549 dox-inducible miR-34, nuclei and caspase counts, primary screen (AID 1347080;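 active = compounds whose cell count with miR-34 switched on is under 0.7 times the count with it off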); settings: A549 miR-34 inducible, Hoechst nuclei count, 48 h
[6] = viability loss in pontine glioma line – cell-based, SU-DIPG-IV, MIPE4.0, CellTiter-Glo, qHTS, dose response (AID 1347063; cut-off not given, nearly all actives have AC50 up to about 30 µM;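 note: compound exposure lasted 48 hours before the viability readout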); settings: CellTiter-Glo ATP luminescence
[7] = MELAS cybrid and Rieske KO viability enhancers – cell-based, MELAS cybrids, Rieske KO mouse fibroblasts, CellTiter-Glo, primary screen (AID 1508586;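 active = mean z-score across replicates of 1.96 or higher in either the MELAS or the Rieske mutant cell line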;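 note: z relative to plate mean and SD of compound and empty wells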); settings: low glucose
[8] = drug combination growth inhibition, ovarian cancer – cell-based, oncology-focused library, rucaparib conditional, profiling panel (AID 1508598); settings: patient-derived ovarian cancer cells, CellTiter-Glo viability, 144 h, stronger effect = lower value
[9] = stronger effect = lower value, cell number ratio, induced over uninduced
[10] = measured here: relative caspase fold change +Dox/-Dox
[11] = measured here: total cells with miR-34 induction, stronger effect = lower value
[12] = measured here: total cells without miR-34 induction

In the case of `C[C@H](Nc1ncnc2nc[nH]c12)c1nc2ccc(F)cc2c(=O)n1-c1ccccc1`, the AC50 [1] is reported as 14.8 µM (active) and the outcome [2] is reported as “inactive”.

For `CCCCCCC(C)(C)c1cc(O)c2c(c1)OC(C)(C)C1CC=C(CO)C[C@H]21` (some centres undefined), the AC50 [3] was 9.34 µM (active), the AC50 [1] was 7.42 µM (active) and the AC50 [4] was 7.42 µM (active).

In the case of `C=C(C)[C@@H]1CCC(C)=C[C@H]1c1c(OC)cc(CCCCC)cc1OC`, the fold change [5, 9] is reported as 0.935 (inactive), the fold change [5, 10] is reported as 1.03 and the cell count [5, 11] is reported as 5760. It also gave a cell count [5, 12] of 6160.

With `CCCCCCC(=O)O[C@H]1CC[C@H]2[C@@H]3C=CC4=CC(=O)CC[C@]4(C)[C@H]3CC[C@]12C` the fold change ([5]; stronger effect = lower value) was 0.948 (inactive), the fold change [5, 10] was 0.362 and the cell count [5, 11] was 5660. The cell count [5, 12] was 5970.

With `COc1ccc(/C=C\c2cc(OC)cc(OC)c2)cc1` the fold change [5, 9] was 1.08 (inactive), the fold change [5, 10] was 1.44 and the cell count [5, 11] was 1220. The cell count [5, 12] was 1130.

For `CCNC(=O)CC1N=C(c2ccc(Cl)cc2)c2cc(OC)ccc2-n2c(C)nnc21` (centres undefined), the AC50 [6] was 16.6 µM (active), the outcome [3] was “inactive” and the outcome [1] was “inactive”. The outcome [4] was “inactive”, the outcome [2] was “inactive” and the fold change [5, 9] was 0.886 (inactive). The fold change [5, 10] was 0.522, the cell count [5, 11] was 5810 and the cell count [5, 12] was 6550. The z-score ([7]; MELAS cybrid survival, CellTiter-Glo 48 h, stronger effect = higher value) was 0.755 (inactive) and the z-score ([7]; Rieske KO mouse fibroblast survival, CellTiter-Glo 72 h) was -2.99.

In the case of `CCCCC/C=C\C/C=C\C/C=C\C/C=C\CCCC(=O)NCC(O)CC(=O)O` (centres undefined), the fold change [5, 9] is reported as 1.07 (inactive), the fold change [5, 10] is reported as 1.27 and the cell count [5, 11] is reported as 5440. It also gave a cell count [5, 12] of 5070.

For `CCCCC/C=C\C/C=C\C/C=C\C/C=C\CCCC(=O)NCc1ccoc1`, the fold change [5, 9] was 0.985 (inactive), the fold change [5, 10] was 1.68 and the cell count [5, 11] was 5700. It also gave a cell count [5, 12] of 5790.

With `CC(=O)N1N=C(c2ccc(N)cc2)c2cc3c(cc2C[C@H]1C)OCO3` the outcome [3] was “inactive”, the outcome [1] was “inactive” and the outcome [4] was “inactive”. For the same compound, the outcome [2] was “inactive”.

In the case of `Cc1sc2c(c1C)C(c1ccc(Cl)cc1)=N[C@@H](CC(N)=O)c1nnc(C)n1-2`, the outcome [4] is reported as “inactive”, the outcome [2] is reported as “inactive” and the viability ([8]; at 0.000305 µM, OCI-C5x cells, with rucaparib 10 µM, 100% = cells with rucaparib alone) is reported as 106% (inactive). The viability ([8]; at 0.000305 µM, OCI-C5x cells, without rucaparib) was 111% (inactive), the viability ([8]; at 0.000305 µM, OCI-P5x cells, with rucaparib 20 µM, 100% = cells with rucaparib alone) was 89.8% (active) and the viability ([8]; at 0.000305 µM, OCI-P5x cells, without rucaparib) was 93.2% (active). For the same compound, the viability ([8]; at 0.00122 µM, OCI-C5x cells, with rucaparib 10 µM, 100% = cells with rucaparib alone) was 111% (inactive), the viability ([8]; at 0.00122 µM, OCI-C5x cells, without rucaparib) was 124% (inactive) and the viability ([8]; at 0.00122 µM, OCI-P5x cells, with rucaparib 20 µM, 100% = cells with rucaparib alone) was 100% (inactive). For the same compound, the viability ([8]; at 0.00122 µM, OCI-P5x cells, without rucaparib) was 96.7% (active), the viability ([8]; at 0.00488 µM, OCI-C5x cells, with rucaparib 10 µM, 100% = cells with rucaparib alone) was 99.7% (active) and the viability ([8]; at 0.00488 µM, OCI-C5x cells, without rucaparib) was 94.7% (active). The viability ([8]; at 0.00488 µM, OCI-P5x cells, with rucaparib 20 µM, 100% = cells with rucaparib alone) was 97.5% (active), the viability ([8]; at 0.00488 µM, OCI-P5x cells, without rucaparib) was 97.3% (active) and the viability ([8]; at 0.0195 µM, OCI-C5x cells, with rucaparib 10 µM, 100% = cells with rucaparib alone) was 64.4% (active). The viability ([8]; at 0.0195 µM, OCI-C5x cells, without rucaparib) was 66.5% (active), the viability ([8]; at 0.0195 µM, OCI-P5x cells, with rucaparib 20 µM, 100% = cells with rucaparib alone) was 82.4% (active) and the viability ([8]; at 0.0195 µM, OCI-P5x cells, without rucaparib) was 90% (active). For the same compound, the viability ([8]; at 0.0781 µM, OCI-C5x cells, with rucaparib 10 µM, 100% = cells with rucaparib alone) was 38.4% (active), the viability ([8]; at 0.0781 µM, OCI-C5x cells, without rucaparib) was 48.1% (active) and the viability ([8]; at 0.0781 µM, OCI-P5x cells, with rucaparib 20 µM, 100% = cells with rucaparib alone) was 54.9% (active). For the same compound, the viability ([8]; at 0.0781 µM, OCI-P5x cells, without rucaparib) was 77.6% (active), the viability ([8]; at 0.313 µM, OCI-C5x cells, with rucaparib 10 µM, 100% = cells with rucaparib alone) was 20.3% (active) and the viability ([8]; at 0.313 µM, OCI-C5x cells, without rucaparib) was 29.5% (active). The viability ([8]; at 0.313 µM, OCI-P5x cells, with rucaparib 20 µM, 100% = cells with rucaparib alone) was 31.5% (active), the viability ([8]; at 0.313 µM, OCI-P5x cells, without rucaparib) was 66.2% (active) and the viability ([8]; at 1.25 µM, OCI-C5x cells, with rucaparib 10 µM, 100% = cells with rucaparib alone) was 16.4% (active). For the same compound, the viability ([8]; at 1.25 µM, OCI-C5x cells, without rucaparib) was 26.3% (active), the viability ([8]; at 1.25 µM, OCI-P5x cells, with rucaparib 20 µM, 100% = cells with rucaparib alone) was 24% (active) and the viability ([8]; at 1.25 µM, OCI-P5x cells, without rucaparib) was 64.7% (active). The viability ([8]; at 5 µM, OCI-C5x cells, with rucaparib 10 µM, 100% = cells with rucaparib alone) was 14.7% (active), the viability ([8]; at 5 µM, OCI-C5x cells, without rucaparib) was 20.8% (active) and the viability ([8]; at 5 µM, OCI-P5x cells, with rucaparib 20 µM, 100% = cells with rucaparib alone) was 19% (active). For the same compound, the viability ([8]; at 5 µM, OCI-P5x cells, without rucaparib) was 56.3% (active).
